The nature of experiment [1]: growth inhibition of DIPG glioma cells, dose response, cell-based, SU-DIPG-IV, MIPE4.0, CellTiter-Glo, qHTS (AID 1347063; cut-off not given, nearly all actives have AC50 up to about 30 µM;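 further: compound exposure lasted 48 hours before the viability readout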). Particulars: SU-DIPG-IV viability, CellTiter-Glo ATP luminescence. A general note: Cellular ATP, detected with luciferase, serves as a proxy for viable cell number.
Experiment [2] can be described thus: growth inhibition of DIPG glioma cells, dose response, cell-based, SU-DIPG-XIII, MIPE5.0, CellTiter-Glo, qHTS (AID 1347064; cut-off not given, nearly all actives have AC50 up to about 23 µM). Particulars: SU-DIPG-XIII viability, CellTiter-Glo ATP luminescence.
Experiment [3] can be described thus: JHH-DIPG-1 glioma cell viability, MIPE5.0 library, CellTiter-Glo luminescence, qHTS (AID 1347067; cut-off not given, nearly all actives have AC50 up to about 26 µM;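 further: cells exposed to compound for 48 hours before readout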). The note with it: JHH-DIPG-1 glioma viability, CellTiter-Glo ATP luminescence.
Experiment [4] in a line: modifiers of HSF1 nuclear foci, imaging, Selleck Cancer Library (AID 1347162; in the data active means plate-normalised HSF1 focus index below about 0.46). The note with it: human cells, at 10 µM; SSMD: measured here: HSF1 foci SSMD mean; cell count: measured here: cell number; plate-normalised HSF1 focus index: stronger effect = lower value.
The target in experiment [5] is NAD(+) hydrolase SARM1 (Homo sapiens) (UniProt Q6SZW1). The experiment can be described thus: SARM1 TIR NADase inhibitors, cell lysate, NAD-Glo luminescence (AID 1508614;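 active means compound whose remaining NAD level is above about 45 nM, limit read from the data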). Particulars: SAM-TIR HEK293T lysate NADase, at 1 µM, stronger effect = higher value.
Experiment [6] can be described thus: LFS_MB_P medulloblastoma growth inhibition, cell-based, chromothripsis tumors, cisplatin or BGB combos (AID 1671449).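 Further: cells exposed for 96 hours; 0% = vehicle DMSO and 100% = killing by high DMSO.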 Particulars: LFS_MB_P medulloblastoma cells.
A short description of experiment [7]: HDN33 neuroblastoma growth inhibition, cell-based, chromothripsis tumors, cisplatin or BGB combos (AID 1671450).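 Further: cells exposed to compound for four days; 0% = vehicle DMSO and 100% = cell killing by high DMSO.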 The note with it: HDN33 neuroblastoma cells, stronger effect = higher value.
Experiment [8] in a line: ICB984 medulloblastoma cell growth inhibition, synergistic combos for chromothripsis tumors, cisplatin or BGB combos (AID 1671451; call rule not given here;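 further: cells exposed for 96 hours before readout; 0% = vehicle DMSO and 100% = killing by high DMSO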). The note with it: ICB984 medulloblastoma cells, drug combinations, stronger effect = higher value.
Experiment [9] in a line: LFS_MB_1R medulloblastoma cell growth inhibition, synergistic combos for chromothripsis tumors, cisplatin or BGB combos (AID 1671452).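 Further: cells exposed for 96 hours before readout.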 The note with it: LFS_MB_1R medulloblastoma cells, stronger effect = higher value.
The nature of experiment [10]: HTB85 osteosarcoma cell growth inhibition, synergistic combos for chromothripsis tumors, BGB or cisplatin IC20 combos (AID 1671453).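 Further: cells exposed for 96 hours before readout; 0% = vehicle DMSO and 100% = high DMSO killing control.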 Particulars: HTB85 osteosarcoma cells, drug combinations, stronger effect = higher value.
Experiment [11] is described as follows: CRL2098 osteosarcoma cell growth inhibition, synergistic combos for chromothripsis tumors, BGB or cisplatin IC20 combos (AID 1671454).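 Further: cells exposed for 96 h before readout; 0% = vehicle DMSO and 100% = killing by high DMSO.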 Particulars: CRL2098 osteosarcoma cells, drug combinations, stronger effect = higher value.
Experiment [12] is described as follows: MDA-MB-436 breast carcinoma cell growth inhibition, synergistic combos for chromothripsis tumors, BGB or cisplatin combos (AID 1671458; call rule not given here;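 further: cells exposed for 96 hours; 0% = vehicle DMSO and 100% = killing by high DMSO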). Particulars: MDA-MB-436 breast carcinoma growth inhibition, drug combinations, stronger effect = higher value.
Experiment [13] is described as follows: growth inhibition of BT084 medulloblastoma cells, cell-based, ICGC_MB145, cisplatin and BGB IC40 combos (AID 1671461).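 Further: cells exposed to drugs for 96 hours; 0% = vehicle DMSO and 100% = high DMSO full killing control.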 The note with it: drug combinations, stronger effect = higher value.
Experiment [14] can be described thus: growth inhibition of RCMB18 medulloblastoma cells, cell-based, cisplatin and BGB IC40 combos (AID 1671462).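 Further: cells exposed to compound for four days.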 Particulars: stronger effect = higher value.
Experiment [15] is described as follows: growth inhibition of CRL1545 osteosarcoma cells, cell-based, cisplatin and BGB IC20 combos (AID 1671464).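 Further: cells exposed to compound for 96 hours before readout; 0% = vehicle DMSO and 100% = high DMSO killing control.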 The note with it: stronger effect = higher value.
Where [16] appears, read: measured here: combination with BGB IC40, at 0.05 µM.
Where [17] appears, read: measured here: with BGB IC20 combination, at 0.5 µM.
[18] abbreviates: measured here: with cisplatin IC20 combination, at 0.5 µM.
Where [19] appears, read: measured here: combination with cisplatin, at 0.5 µM.

“And” between values parts separate entries of the source, which are not always exact repeats. Equal values may be shown once. Inconclusive results are not listed. The source made the active and inactive calls. Unless noted, no stated cut-off is given here; in the data, active means inhibition above about 80%; inactive means the rest.

The term inhibition denotes the drop in the measured response relative to a control, in per cent. In general, AC50 refers to the concentration giving half of the maximal activity seen.

Chain of NAD(+) hydrolase SARM1 (Homo sapiens) (Q6SZW1 whole entry, looked up): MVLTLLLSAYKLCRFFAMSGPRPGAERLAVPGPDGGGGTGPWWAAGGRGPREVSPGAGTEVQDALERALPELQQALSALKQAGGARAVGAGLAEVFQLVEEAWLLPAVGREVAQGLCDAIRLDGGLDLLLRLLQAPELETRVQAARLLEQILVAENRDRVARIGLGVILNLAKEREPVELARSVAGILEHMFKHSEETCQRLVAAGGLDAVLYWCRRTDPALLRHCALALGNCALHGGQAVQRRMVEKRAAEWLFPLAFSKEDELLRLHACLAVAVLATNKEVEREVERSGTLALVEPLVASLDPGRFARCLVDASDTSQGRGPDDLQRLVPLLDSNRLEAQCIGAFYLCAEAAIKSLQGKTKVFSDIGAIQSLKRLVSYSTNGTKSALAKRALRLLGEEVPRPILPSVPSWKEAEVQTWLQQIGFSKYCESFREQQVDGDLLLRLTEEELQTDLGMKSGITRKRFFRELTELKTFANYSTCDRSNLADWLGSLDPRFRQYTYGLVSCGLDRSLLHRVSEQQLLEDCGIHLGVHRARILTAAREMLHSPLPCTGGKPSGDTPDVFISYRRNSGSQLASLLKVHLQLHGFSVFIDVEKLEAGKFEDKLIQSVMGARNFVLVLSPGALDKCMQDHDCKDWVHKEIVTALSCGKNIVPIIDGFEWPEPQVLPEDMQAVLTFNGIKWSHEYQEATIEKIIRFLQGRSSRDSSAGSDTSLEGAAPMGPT

`CCCCCOC(=O)Nc1nc(=O)n([C@@H]2O[C@H](C)[C@@H](O)[C@H]2O)cc1F`: the outcome in experiment [1], in experiment [2] and in experiment [3] was inactive. Besides, the SSMD in experiment [4] amounted to 2.2. The same molecule showed a cell count in experiment [4] of 7640. Besides, the plate-normalised HSF1 focus index in experiment [4] was 1.08 (inactive). The remaining NAD in [5] was 10 nM (inactive). Further, the inhibition in experiment [6] (at 0.5 µM, stronger effect = higher value) is 1.4% (inactive) and -21.9% (inactive); in experiment [6] (measured here: combination with BGB IC20, at 0.005 µM) it was -14.6% and -21.7%; in [6] (measured here: combination with BGB IC40, at 0.005 µM), -20.4% and -20.9%; in experiment [6] (setting [16]), -19.6% and -29%; in experiment [6] (measured here: combination with cisplatin, at 0.5 µM, stronger effect = higher value), -27.7% and -33.8%; in experiment [6] (measured here: combination with cisplatin, at 5 µM, stronger effect = higher value), -25.5% and -51.4%. Besides, the inhibition in [7] (BGB combo, at 5 µM) is -43.4% and -24%; in experiment [7] (at 0.5 µM), -46.5% (inactive) and -7.86% (inactive); in [7] (cisplatin combo, at 5 µM) it was -42.6% and -1.99%; in experiment [7] (setting [17]), -56.7% and -7.65%; in [7] (setting [18]), -38% and 1.73%; in [7] (single agent, at 5 µM), -49.4% and -2.05%. Further, the inhibition is 4.24% and 4.65% in experiment [8] (BGB IC20 combo, at 0.005 µM); -24.4% and -11% in experiment [8] (BGB IC40 combo, at 0.005 µM); -29.4% and -22.1% in experiment [8] (BGB IC40 combo, at 0.05 µM); -39.5% (inactive) and -17.6% (inactive) in [8] (at 0.5 µM); -33% and -26.5% in experiment [8] (cisplatin combo, at 0.05 µM); -46.4% and -4.14% in experiment [8] (cisplatin combo, at 0.5 µM). Moreover, the inhibition in [8] (cisplatin combo, at 5 µM) is -48.1% and -27.4%; in experiment [8] (measured here: 5 uM single agent, at 5 µM), -17.2% and -23.5%; in experiment [9] (at 0.5 µM) it was -36.3% (inactive) and -17.9% (inactive); in experiment [9] (setting [16]), -77.2% and -11.6%; in experiment [9] (setting [19]), -36.7% and -43%; in experiment [9] (measured here: combination with cisplatin, at 5 µM) it was -42.5% and -67.7%. Also, the inhibition is -24.5% (inactive) and -10.3% (inactive) in experiment [10] (at 0.5 µM); -20% and -11.5% in experiment [10] (measured here: with BGB IC20, at 0.5 µM); -100% and -18.6% in [10] (measured here: with BGB IC20, at 5 µM); -35.2% and -21.3% in experiment [10] (measured here: with cisplatin IC20, at 0.5 µM); -30% and -33.3% in experiment [10] (measured here: with cisplatin IC20, at 5 µM); -21% and -4.05% in experiment [10] (single agent, at 5 µM). Further, the inhibition in [11] (at 0.5 µM) was -110% (inactive) and -37.4% (inactive); in [11] (measured here: combination with BGB at IC20, at 0.5 µM), -124% and -32.3%; in [11] (measured here: combination with cisplatin at IC20, at 0.5 µM), -103% and -72.6%; in experiment [12] (at 0.5 µM) it was -36.5% (inactive) and -2.12% (inactive); in experiment [12] (measured here: BGB combination, at 0.5 µM) it was -31.4% and -6.87%; in experiment [12] (measured here: BGB combination, at 5 µM), -29.8% and -7.46%. Further, the inhibition is -50.7% and -2.06% in experiment [12] (measured here: cisplatin combination, at 0.5 µM); -40.9% and -28% in experiment [12] (measured here: cisplatin combination, at 5 µM); -20.5% (inactive) and -7.04% (inactive) in experiment [13] (at 0.5 µM); -5.51% and -26.5% in experiment [13] (cisplatin combination, at 0.5 µM); -19.4% and -8.1% in experiment [13] (cisplatin combination, at 5 µM); -7.71% and -17.1% in experiment [13] (measured here: BGB IC40 combination 0.05 uM, at 0.05 µM). Moreover, the inhibition is -28.9% and -3.19% in [13] (single agent, at 5 µM); -0.93% (inactive) and -5.48% (inactive) in experiment [14] (at 0.5 µM); -35.1% and -36.1% in experiment [14] (cisplatin combo, at 5 µM); -29.7% and -0.207% in [14] (measured here: BGB IC40 combination, at 0.05 µM); -33.1% and 15.5% in experiment [14] (setting [19]); -11.2% and -19.2% in experiment [14] (single agent, at 5 µM). For the same molecule, the inhibition in [15] (at 0.5 µM) is -52.6% (inactive) and -13.7% (inactive); in experiment [15] (setting [17]), -42.3% and -20.5%; in experiment [15] (setting [18]), -61.3% and -12%; in experiment [15] (single agent, at 0.05 µM) it was -66.9% and -17.4%; in experiment [15] (single agent, at 5 µM) it was -52.4% and -6.48%.

For the molecule `C[C@H]1C[C@H]2[C@@H]3CCC4=CC(=O)C=C[C@]4(C)[C@H]3C(=O)C[C@]2(C)[C@@]1(O)C(=O)CO`, the call in [1] and in experiment [3] was inactive.

On to `CC(=O)SC[C@@H](C)C(=O)N1CCC[C@H]1C(=O)N[C@@H](Cc1ccccc1)C(=O)O`, for which the molecule was called inactive in [1] and in [3].

As to `CC(C)C[C@H](NC(=O)[C@H](Cc1ccccc1)NC(=O)c1cnccn1)B(O)O`, in experiment [1], the AC50 is 8.33 nM (active). In addition, the half-maximal activity concentration (AC50) in experiment [3] was 26.3 nM (active). For the same molecule, in experiment [4], the SSMD worked out at 3.94, the cell count was 7530 and the plate-normalised HSF1 focus index was 1.14 (inactive).

As to `CCC(C)(Oc1ccc(C2(c3ccc(OC(C)(CC)C(=O)O)cc3)CCCCC2)cc1)C(=O)O` (configuration not stated), the molecule was classed as inactive in experiment [1], in experiment [2] and in experiment [3].

The record behind these values is PubChem BioAssay.
